# Data as given in PubChem BioAssay (NCATS).
# Results filed as inconclusive are left out. A number with no mark means an inactive call. Active and inactive are the calls of the source. The call rests on the fitted dose curve; in most records, active means well fitted inhibition curve with a large enough effect; inconclusive means small, poorly fitted or top-dose-only effect; inactive means no such curve, though single readings can be large or run the other way.
# Biological target: Muscarinic acetylcholine receptor M1 (Rattus norvegicus) (UniProt P08482)
# Sequence (P08482 whole entry, looked up): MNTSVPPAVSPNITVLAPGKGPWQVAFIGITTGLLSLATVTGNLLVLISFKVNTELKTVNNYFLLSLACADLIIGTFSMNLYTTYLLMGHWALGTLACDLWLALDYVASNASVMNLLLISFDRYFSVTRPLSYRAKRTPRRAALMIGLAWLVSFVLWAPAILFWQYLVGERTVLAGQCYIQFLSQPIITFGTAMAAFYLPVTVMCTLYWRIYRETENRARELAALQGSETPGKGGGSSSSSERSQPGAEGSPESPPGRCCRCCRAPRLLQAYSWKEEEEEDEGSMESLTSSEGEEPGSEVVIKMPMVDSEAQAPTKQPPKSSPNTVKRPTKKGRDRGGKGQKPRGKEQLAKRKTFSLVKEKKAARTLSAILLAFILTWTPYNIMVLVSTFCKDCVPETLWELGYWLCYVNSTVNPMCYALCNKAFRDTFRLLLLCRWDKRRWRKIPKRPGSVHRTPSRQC
# Experiment: qHTS Assay for Antagonists of Acetylcholine Muscarinic M1 Receptor: Kinetic Measurement of Intracellular Calcium Response (AID 943); further: nearly all actives have a fitted effect of over 75% in size
# Settings: M1-expressing cells, kinetic intracellular calcium fluorescence; series mostly up to 35.3 µM; activity change, negative = inhibition: at the top concentration
# From the text: NIH Molecular Libraries Screening Centers Network [MLSCN]
# NIH Chemical Genomics Center [NCGC]
# Acetylcholine muscarinic M1 receptor is a G-protein coupled receptor (GPCR) coupling to the Gq G protein. It is mainly expressed in brain and functionally related to the learning and memory processes. The agonists of this receptor have the potential for the treatment of Alzheimer's disease and cognitive impairments associated with Schizophrenia. Upon an activation of the M1 receptor, phosholipase C (PLC) is activated to produce inositol 1,4,5-trisphosphate (IP3) and diacyl glycerol (DAG) resulting in increase of intracellular free Ca2+ and activation of protein kinase C (PKC). The increase of intracellular calcium can be measured by the fluorescent calcium dyes, Fluo-3 and Fluo-4, using a fluorescence kinetic plate reader.
# We have obtained a M1-CHO cell line transfected with rat acetylcholine M1 receptor and optimized a calcium assay with this cell line for compound screening as a counter-screen assay for other Gq-coupled GPCRs.
# NCGC Assay Protocol Summary:
# The CHO-M1 (CHO-M1) cell line transfected with the rat acetylcholine muscarinic M1 receptor was obtained from ATCC. The cells were maintained in call culture flasks with F12 Kaighn's media (Invitrogen) supplemented with 10 % FBS, 100 units/ml penicillin, 100 ug/ml streptomycin and 250 ug/ml geneticin (Invitrogen) at 37C, 5 % CO2 in a humidified atmosphere. At 90-95 % confluence, the cells were then detached in 15 ml […] % trypsin by 3 minutes incubation at 37C and centrifuged at 1000 RPM to remove the trypsin solution. The resulting cell pellet was resuspended in the cell freezing media containing 10 % DMSO (Invitrogen) at a density of 4 x 10^7 cells/ml. The aliquots of cells at 0.5 - 1 ml per vial were frozen down slowly at 1 degree C/min using a Cryo 1 degree C freezing container in the presence of isopropanol (Nalgene Nunc, Rochster, NY) overnight in a -80C freezer. The frozen cells were then transferred to liquid nitrogen for the storage up to one year.
# The resuspended frozen cells were plated at 3 ul/well with 2000 cells in the black, tissue culture treated, clear bottom 1536-well plates. After overnight incubation at 37C, 5% CO2, 2.5 ul/well no-wash calcium dye (containing Fluo-4, BD Biosciences) were loaded and incubated at 37C, 5 % CO2 for 1 hour followed by a 10 min incubation with 20 nl compound in DMSO solution. The assay plates were then placed onto the kinetic fluorescence plate reader (FDSS-7000, Hamamatsu) for a measurement of the kinetic changes in intracellular free calcium. The basal fluorescence signal was measured for 6 times at 1 Hz followed by an addition of 1 ul of carbachol and continued 4 min measurement. The results were calculated as the maximal signal (peak) divided by the minimal signal (basal).
# 1536-well assay protocol:
# (1) 3 ul/well containing 2000 M1-CHO cells in 1536 tissue culture treated black/clear bottom plate
# (3) Add 1ul/well calcium dye (from no-wash calcium dye kit, BD Biosciences) containing […]
# (4) Incubate 1 hour at 37C with 5% CO2
# (5) Add 20 nl compound diluted in DMSO
# (6) Incubate 10 minutes at the room temp
# (7) Place the plate in FDSS-7000 instrument (Ex = 480 nm and […])
# #- read the assay plate 6 times at 1 Hz for basal signal
# #- add 1 ul/well EC80 carbachol (100 nM final)
# #- continuously read the assay plate for 4 min at 1 Hz
# Keywords: acetylcholine muscarinic M1 receptor, calcium kinetic assay, Fluo-4, high throughput screening, MLSMR, MLSCN, NIH Roadmap, qHTS and NCGC
SMILES,"activity change, negative = inhibition [%]",Potency
CC(C)(C)c1onc(OCP(=O)(O)O)c1C[C@@H](N)C(=O)O,-24.8,–
O=S(=O)(NCCNC/C=C\c1ccc(Br)cc1)c1cccc2cnccc12,–,14.1 µM (active)
CCCCCCCCCCCCCCC/C=C\[C@H](O)[C@@H](NC(=O)CCCCCCCCCCCCC)OC (tested in a mixture with another compound),-41.7,–
N[C@@H]1C=CC=C(C(=O)O)C1,-3.63,–
CN1CC[C@@]2(CCN3CCc4c(oc5ccccc45)[C@@H]3C2)N(C)C1=O,-38.3,–
Nc1c2c(nc3ccccc13)CCC[C@H]2O,-40.4,–
CCCC[S@@](=N)(=O)CC[C@@H](N)C(=O)O,-16.7,–
O=C(O)[C@H]1C[C@H](C(=O)O)N1,1.85,–
NC[C@H](O)C1CCCCCCC1,-27.8,–
[N-]=[N+]=Nc1ccc(C(=O)CSC[C@@H](NC(=O)CC[C@@H](N)C(=O)O)C(=O)NCC(=O)O)cc1,-42.6,–
Nc1ccc(CCNc2ncnc3c2ncn3[C@@H]2O[C@@H](CO)[C@H](O)[C@@H]2O)cc1,-44.4,–
N.N.N.N.N.N.N.N.N.N.N.N.N.N.O.O.[Ru].[Ru].[Ru],-17.2,–
OC[C@@H]1O[C@H](O)[C@@H](Cl)[C@H](O)[C@@H]1O,-29.4,–
NC(N)=N[C@H](CCC(=O)O)C(=O)O,-34.6,–
CN(C)C(=O)/N=N\C(=O)N(C)C,-18.9,–
CC(=O)[C@@H]1CC[C@@H]2[C@@H]3CC=C4C[C@H](OS(=O)(=O)O)CC[C@@]4(C)[C@H]3CC[C@]21C,-30,–
O=C(O)/C=C\[C@H](O)c1ccc(Cl)cc1,-32.3,–
CCCCCCCCCCCCCCCC(=O)NC[C@@H](COP(=O)([O-])OCC[N+](C)(C)C)OCC,–,11.2 µM (active)
O=C1O/C(=C\Br)CC[C@@H]1c1cccc2ccccc12,-14.3,–
CN[C@]1(C)[C@@H]2CC[C@@H](C2)C1(C)C,-30.8,–

SMILES,"activity change, negative = inhibition [%]",Potency
C[C@H]1CN(S(=O)(=O)c2cccc3cnccc23)CCN1,-40.6,–
C[C@H](O)[C@H](O)[C@@H]1CNc2nc(N)[nH]c(=O)c2N1,-28.9,–
Nc1ncnc2c1nc(Sc1ccc(Cl)cc1)n2[C@@H]1O[C@H]2COP(=O)(O)O[C@@H]2[C@H]1O,83.7,–
COc1ccccc1OC[C@H](O)CN1CCN(CC(=O)Nc2c(C)cccc2C)CC1,-19.1,–
Nc1nc(SCc2ccc([N+](=O)[O-])cc2)c2ncn([C@@H]3O[C@@H](CO)[C@@H](O)[C@H]3O)c2n1,–,25.1 µM (active)
CNC(=O)[C@@H]1O[C@@H](n2cnc3c(N)ncnc32)[C@@H](O)[C@H]1O,20.6,–
CN1[C@@H]2CC[C@H]1CC(NC(=O)c1nn(C)c3ccccc13)C2 (stereo not given in full),-42.8,–
Cc1ccccc1CNc1ncnc2c1ncn2[C@@H]1O[C@@H](CO)[C@H](O)[C@@H]1O,-28.9,–
O=C1OC(=O)[C@@H]2[C@@H]1[C@@H]1CC[C@H]2O1,-37.7,–
C#C[C@H](N)CCC(=O)O,-21.8,–
COc1cc([C@H](O)C(=O)O)ccc1O,-23.9,–
CCCCC[C@H](CC(=O)NO)C(=O)N[C@@H](C(=O)N1CCC[C@H]1CO)C(C)C,-1.04,–
CCCC[C@]1(C2CCCC2)Cc2cc(OCC(=O)O)c(Cl)c(Cl)c2C1=O,-36.2,–
C[C@H](Oc1ccc(Oc2cnc3ccc(Cl)cc3n2)cc1)C(=O)O,-23.1,–
NC(=O)c1ncn([C@@H]2O[C@@H](CO)[C@@H](O)[C@H]2O)c1O,-36.7,–
OC[C@@H]1O[C@@H](n2cnc3c(NC4CCCCC4)ncnc32)[C@@H](O)[C@H]1O,-12.3,–
Nc1nc2c(nc(Br)n2[C@@H]2O[C@H]3COP(=O)(O)O[C@@H]3[C@H]2O)c(=O)[nH]1,-40.2,–
C=C/C(C)=C/[C@]1(C)SC(=O)C(C)=C1O,-37.5,–
COc1cc([C@H](O)CO)ccc1O,-4.97,–
N[C@H](CCCC(=O)O)C(=O)O,-17.8,–
